The text below walks through data of ChEMBL document CHEMBL3988442, “University of Dundee, Small-Polar-MMV Screening Library” (2021).

Design in all cases: scale not given: direction of the effect not stated beside the values
Assay [1] has as its target Protein translocase subunit SecA (Escherichia coli (strain K12)) (UniProt P10408). Briefly: Assay to Identify E. coli SecA ATPase Inhibitors. The class given is functional. As to conditions: 30 µM.
For assay [2], the target named is T1, Ubiquitin-activating enzyme e1, putative (Leishmania donovani (strain BPK282A1)) (UniProt E9BSI1).
T1 sequence (whole entry): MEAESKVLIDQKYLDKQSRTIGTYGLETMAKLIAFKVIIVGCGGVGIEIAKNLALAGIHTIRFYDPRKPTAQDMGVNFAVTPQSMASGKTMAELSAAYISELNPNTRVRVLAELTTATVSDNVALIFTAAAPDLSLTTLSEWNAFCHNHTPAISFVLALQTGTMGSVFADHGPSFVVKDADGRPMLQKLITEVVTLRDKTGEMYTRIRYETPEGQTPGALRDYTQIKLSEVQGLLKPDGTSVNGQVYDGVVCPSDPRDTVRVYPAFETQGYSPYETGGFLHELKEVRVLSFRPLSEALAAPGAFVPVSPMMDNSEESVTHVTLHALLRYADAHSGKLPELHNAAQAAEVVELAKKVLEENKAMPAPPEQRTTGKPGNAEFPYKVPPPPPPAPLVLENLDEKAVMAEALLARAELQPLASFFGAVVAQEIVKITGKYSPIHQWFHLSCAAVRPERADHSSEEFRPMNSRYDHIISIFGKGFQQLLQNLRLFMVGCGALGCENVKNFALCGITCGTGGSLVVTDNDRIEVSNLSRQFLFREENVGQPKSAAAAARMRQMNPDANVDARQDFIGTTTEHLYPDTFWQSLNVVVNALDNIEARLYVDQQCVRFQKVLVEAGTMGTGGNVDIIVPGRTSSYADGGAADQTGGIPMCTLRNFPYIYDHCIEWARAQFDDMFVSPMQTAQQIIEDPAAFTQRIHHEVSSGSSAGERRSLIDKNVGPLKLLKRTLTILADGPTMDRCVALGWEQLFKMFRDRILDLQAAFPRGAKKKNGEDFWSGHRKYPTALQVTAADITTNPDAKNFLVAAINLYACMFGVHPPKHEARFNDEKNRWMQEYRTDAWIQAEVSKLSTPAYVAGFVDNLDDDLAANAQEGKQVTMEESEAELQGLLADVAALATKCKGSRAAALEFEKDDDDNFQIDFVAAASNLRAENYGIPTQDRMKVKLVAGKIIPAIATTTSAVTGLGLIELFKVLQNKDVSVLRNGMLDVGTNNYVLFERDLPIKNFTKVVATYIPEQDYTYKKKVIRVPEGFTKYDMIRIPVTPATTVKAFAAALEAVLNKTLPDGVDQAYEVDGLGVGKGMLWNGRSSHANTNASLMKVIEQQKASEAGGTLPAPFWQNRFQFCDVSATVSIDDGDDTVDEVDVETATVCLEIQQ
Description: Leishmania donovani Ubiquitin Activating Enzyme (LdE1). The class given is functional. As to conditions: 30 µM.

The target in assay [3] is AMP-activated protein kinase, AMPK (Homo sapiens) (UniProt P54646+O43741+P54619+Q9UGJ0+Q9Y478+Q13131+Q9UGI9). Description: AMP-dependent Kinase enzyme assay. An in vitro enzyme assay that detects ADP turnover that is directly proportional to AMPK activity. This uses naive AMPK that is activated during the assay with MK-8722. Particulars: 30 µM. The class given is functional.

Assay [4] has as its target Sialic acid-binding Ig-like lectin 9 (Homo sapiens) (UniProt Q9Y336). Description: Hs-Siglec9 ALPHAscreen SOP 20170721. As to conditions: 10 µM. (Bead proximity is the source of the signal in Alpha formats.)
The test system of the next assay is Trypanosoma cruzi. Briefly: Trypanosoma cruzi phosphomannomutase and mannose-1-phosphate guanylyltransferase assay. As to conditions: 10 µM. It counts as functional.
Assay [5] deals with T2, Arginase-2, mitochondrial (Homo sapiens) (UniProt P78540).
T2 sequence (whole entry): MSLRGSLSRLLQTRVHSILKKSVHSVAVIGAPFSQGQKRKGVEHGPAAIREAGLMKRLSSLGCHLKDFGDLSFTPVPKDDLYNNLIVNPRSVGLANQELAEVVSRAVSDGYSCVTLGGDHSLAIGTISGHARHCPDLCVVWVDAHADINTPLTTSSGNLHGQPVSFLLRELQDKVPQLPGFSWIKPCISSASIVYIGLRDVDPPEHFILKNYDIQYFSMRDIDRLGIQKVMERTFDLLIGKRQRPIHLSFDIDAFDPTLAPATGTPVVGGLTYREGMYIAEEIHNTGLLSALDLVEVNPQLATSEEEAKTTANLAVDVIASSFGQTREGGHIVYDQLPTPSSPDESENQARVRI
Description: in vitro enzyme assay to detect the production of urea directly proportional to the activity of Arginase II. Further: in the data most compounds retested in dose-response had high values. As to conditions: 33.3 µM. It counts as functional.

In assay [6] the target is T3, Proteasome subunit beta (Trypanosoma cruzi) (UniProt O96673).
T3 sequence (whole entry): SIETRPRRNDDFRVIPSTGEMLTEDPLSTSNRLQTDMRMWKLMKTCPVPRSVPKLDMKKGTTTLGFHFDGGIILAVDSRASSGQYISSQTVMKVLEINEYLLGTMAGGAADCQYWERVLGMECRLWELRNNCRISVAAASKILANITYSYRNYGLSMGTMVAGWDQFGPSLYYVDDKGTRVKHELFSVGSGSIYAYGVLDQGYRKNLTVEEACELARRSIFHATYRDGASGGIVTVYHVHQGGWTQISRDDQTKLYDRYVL
Briefly: Trypanosoma cruzi proteasome chymotrypsin-like activity (TcProtChymo) assay. Further: in the data most compounds retested in dose-response had high values. The class given is functional. Particulars: 9.37 µM.

The species named for a further assay is Homo sapiens. Description: To identify inhibition of the IFN signalling (Jak-Stat) pathway via expression of an eGFP reporter gene under the control of an IFN-stimulated response element (ISRE) containing MxA promoter. The class given is functional. Particulars: 30 µM. A general note: In a reporter assay the amount or activity of a reporter protein is the signal.

Assay [7] concerns the target T4, Tyrosyl-tRNA synthetase, putative (Trypanosoma cruzi (strain CL Brener)) (UniProt Q4DSP6).
T4 sequence (whole entry): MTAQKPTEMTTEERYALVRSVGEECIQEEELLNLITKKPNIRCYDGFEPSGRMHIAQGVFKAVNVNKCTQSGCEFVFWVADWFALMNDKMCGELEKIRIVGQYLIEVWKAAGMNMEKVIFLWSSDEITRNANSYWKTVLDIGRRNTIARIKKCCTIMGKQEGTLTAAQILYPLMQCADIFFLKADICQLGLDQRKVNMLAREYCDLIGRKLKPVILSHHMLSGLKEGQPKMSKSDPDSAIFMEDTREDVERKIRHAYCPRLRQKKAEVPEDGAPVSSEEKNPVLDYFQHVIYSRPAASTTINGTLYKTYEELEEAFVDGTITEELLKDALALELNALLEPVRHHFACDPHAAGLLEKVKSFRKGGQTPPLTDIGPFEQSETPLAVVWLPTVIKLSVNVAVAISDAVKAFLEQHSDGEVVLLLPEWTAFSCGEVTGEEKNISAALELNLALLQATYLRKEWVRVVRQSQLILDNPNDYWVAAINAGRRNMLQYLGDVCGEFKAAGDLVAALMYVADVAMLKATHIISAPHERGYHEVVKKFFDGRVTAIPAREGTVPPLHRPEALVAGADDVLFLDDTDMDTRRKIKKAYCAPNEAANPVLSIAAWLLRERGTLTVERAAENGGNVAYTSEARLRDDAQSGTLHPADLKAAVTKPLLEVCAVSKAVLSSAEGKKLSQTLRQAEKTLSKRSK
Description: Trypanosoma cruzi tyrosyl tRNA synthetase (TcYRS) _High Tyrosine SOP. Further: in the data most compounds retested in dose-response had high values. The class given is functional. Particulars: 30 µM.

Assay [8] deals with T4, Tyrosyl-tRNA synthetase, putative (Trypanosoma cruzi (strain CL Brener)). Description: Trypanosoma cruzi tyrosyl tRNA synthetase (TcYRS) SOP. As to conditions: 30 µM. The class given is functional.
The target of assay [9] is Chromo domain-containing protein 1 (Saccharomyces cerevisiae (strain ATCC 204508 / S288c) (Baker's yeast)) (UniProt P32657). Briefly: ScCHD-1 Enzyme Inhibition Assay. Further: in the data most compounds retested in dose-response had high values. As to conditions: 30 µM. The class given is functional.

For some of these results: Measured potencies and affinities stand elsewhere.

Sialic acid-binding Ig-like lectin 9 (Homo sapiens), sequence (Q9Y336 whole entry): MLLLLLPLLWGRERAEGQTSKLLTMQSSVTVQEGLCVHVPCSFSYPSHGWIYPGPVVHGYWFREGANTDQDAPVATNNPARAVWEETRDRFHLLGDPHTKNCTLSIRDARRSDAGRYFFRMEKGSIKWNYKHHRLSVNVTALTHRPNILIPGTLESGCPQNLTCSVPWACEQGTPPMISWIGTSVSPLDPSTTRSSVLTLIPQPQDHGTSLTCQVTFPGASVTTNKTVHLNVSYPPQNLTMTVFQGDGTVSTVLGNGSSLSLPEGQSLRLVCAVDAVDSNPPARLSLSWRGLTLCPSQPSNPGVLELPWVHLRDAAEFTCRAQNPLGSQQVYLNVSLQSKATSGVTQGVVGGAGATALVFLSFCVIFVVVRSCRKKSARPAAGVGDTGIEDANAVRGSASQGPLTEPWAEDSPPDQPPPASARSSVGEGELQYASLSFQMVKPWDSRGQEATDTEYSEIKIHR
Chromo domain-containing protein 1 (Saccharomyces cerevisiae (strain ATCC 204508 / S288c) (Baker's yeast)), sequence (P32657 whole entry, the tested form may be a part): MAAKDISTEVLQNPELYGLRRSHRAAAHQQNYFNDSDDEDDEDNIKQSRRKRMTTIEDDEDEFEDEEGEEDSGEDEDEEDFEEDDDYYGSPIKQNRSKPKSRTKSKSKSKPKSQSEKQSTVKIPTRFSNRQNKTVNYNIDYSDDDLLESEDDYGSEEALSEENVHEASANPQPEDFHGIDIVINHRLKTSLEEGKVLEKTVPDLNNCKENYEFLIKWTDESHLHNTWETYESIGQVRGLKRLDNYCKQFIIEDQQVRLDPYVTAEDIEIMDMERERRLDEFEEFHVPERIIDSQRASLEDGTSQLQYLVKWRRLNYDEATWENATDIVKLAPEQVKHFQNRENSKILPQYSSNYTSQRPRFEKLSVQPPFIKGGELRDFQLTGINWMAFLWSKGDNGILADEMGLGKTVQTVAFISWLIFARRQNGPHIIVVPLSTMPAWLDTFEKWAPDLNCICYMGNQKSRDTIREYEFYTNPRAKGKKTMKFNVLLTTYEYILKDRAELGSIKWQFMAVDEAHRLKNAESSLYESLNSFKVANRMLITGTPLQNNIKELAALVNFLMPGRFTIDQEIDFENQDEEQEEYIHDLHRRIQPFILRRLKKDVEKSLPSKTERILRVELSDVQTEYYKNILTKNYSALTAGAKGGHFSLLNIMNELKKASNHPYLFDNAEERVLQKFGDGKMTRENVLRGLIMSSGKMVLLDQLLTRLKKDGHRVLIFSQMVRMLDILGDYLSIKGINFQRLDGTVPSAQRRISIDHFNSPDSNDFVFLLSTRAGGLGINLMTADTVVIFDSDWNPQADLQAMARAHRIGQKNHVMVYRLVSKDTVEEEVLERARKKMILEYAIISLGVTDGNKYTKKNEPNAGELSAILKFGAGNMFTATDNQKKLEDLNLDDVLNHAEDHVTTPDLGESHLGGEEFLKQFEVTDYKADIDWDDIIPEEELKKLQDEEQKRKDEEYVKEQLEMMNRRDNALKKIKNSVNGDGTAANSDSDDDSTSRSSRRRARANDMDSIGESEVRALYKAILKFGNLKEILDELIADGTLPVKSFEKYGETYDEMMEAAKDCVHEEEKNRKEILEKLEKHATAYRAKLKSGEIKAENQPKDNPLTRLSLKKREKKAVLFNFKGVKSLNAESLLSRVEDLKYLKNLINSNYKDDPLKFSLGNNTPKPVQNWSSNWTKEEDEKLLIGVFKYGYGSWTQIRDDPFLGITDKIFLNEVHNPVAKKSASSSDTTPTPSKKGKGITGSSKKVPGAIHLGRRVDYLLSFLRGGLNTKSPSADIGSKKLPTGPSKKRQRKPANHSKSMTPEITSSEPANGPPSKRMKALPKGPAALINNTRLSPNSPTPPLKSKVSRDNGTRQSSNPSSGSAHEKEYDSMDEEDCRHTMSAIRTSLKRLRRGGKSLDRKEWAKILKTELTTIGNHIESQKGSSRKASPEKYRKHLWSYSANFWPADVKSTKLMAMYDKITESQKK
Protein translocase subunit SecA (Escherichia coli (strain K12)), sequence (P10408 whole entry): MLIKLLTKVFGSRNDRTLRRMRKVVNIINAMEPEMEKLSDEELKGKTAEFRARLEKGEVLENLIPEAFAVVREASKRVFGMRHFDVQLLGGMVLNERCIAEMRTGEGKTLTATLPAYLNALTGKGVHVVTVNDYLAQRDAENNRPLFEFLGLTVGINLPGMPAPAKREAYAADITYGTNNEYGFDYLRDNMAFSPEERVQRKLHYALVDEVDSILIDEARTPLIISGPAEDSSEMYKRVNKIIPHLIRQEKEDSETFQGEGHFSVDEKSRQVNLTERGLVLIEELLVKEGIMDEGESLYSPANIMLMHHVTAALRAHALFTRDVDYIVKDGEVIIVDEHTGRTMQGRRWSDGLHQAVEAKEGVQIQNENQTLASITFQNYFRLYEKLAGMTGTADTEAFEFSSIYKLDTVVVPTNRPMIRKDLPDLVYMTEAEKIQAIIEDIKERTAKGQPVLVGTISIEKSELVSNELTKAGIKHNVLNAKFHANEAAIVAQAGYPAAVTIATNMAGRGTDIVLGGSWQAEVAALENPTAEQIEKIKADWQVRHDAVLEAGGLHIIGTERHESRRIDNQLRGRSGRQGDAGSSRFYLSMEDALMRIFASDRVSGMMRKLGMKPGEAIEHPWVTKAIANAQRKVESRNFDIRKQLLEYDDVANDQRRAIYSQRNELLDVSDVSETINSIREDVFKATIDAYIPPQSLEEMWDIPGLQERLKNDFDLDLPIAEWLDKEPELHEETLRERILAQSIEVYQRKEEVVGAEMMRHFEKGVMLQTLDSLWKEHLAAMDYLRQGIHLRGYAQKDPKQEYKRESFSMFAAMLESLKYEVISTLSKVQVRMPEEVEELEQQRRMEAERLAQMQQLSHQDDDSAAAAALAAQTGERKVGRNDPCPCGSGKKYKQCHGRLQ

As for `O=C(COC[C@H]1CC[C@H]2[C@H](CCN2c2ncccn2)O1)N1CCCC1`, the Percent Effect was -2.35% in assay [1]; 24.7% in assay [2]; -1.6% in assay [3]; 1.45% in [4]; 0% in the assay with Trypanosoma cruzi; -1.2% in assay [5]. The Percent Effect in [6] is 7.62%; in the assay filed under Homo sapiens it was 13.1%; in assay [7], 5.21%; in assay [8], 13.6%; in assay [9] it was -1.93%.

For the compound `COc1cccc(OCc2cc(C(=O)NC[C@H]3CCCN3)n[nH]2)c1`, the Percent Effect is -3.48% in assay [1]; 15.3% in assay [2]; -5.03% in assay [3]; 30.2% in [4]; 3.4% in the assay on Trypanosoma cruzi; 15.4% in [5]. Moreover, the Percent Effect in assay [6] was 7.19%; in the assay filed under Homo sapiens, -6.81%; in assay [7], 1.05%; in assay [8], 12.8%; in assay [9], -5.02%.

Regarding `O=C(c1ccco1)N1CCOCC2(C1)CN(c1ccccc1)C(=O)CO2` (stereo not drawn), the Percent Effect is -3.5% in assay [1]; 2.67% in [2]; 5.75% in assay [3]; 17.4% in assay [4]; -3.86% in the assay on Trypanosoma cruzi; -27.8% in assay [5]. Further, the Percent Effect was -1.54% in [6]; 5.08% in the assay listed under Homo sapiens; 2.08% in assay [7]; -2.5% in assay [8]; -5.45% in [9].

With `Cn1ncc2c(NCCC34CCCN3CCC4)nc(C3CCCC3)nc21`, the Percent Effect in assay [1] was -5.81%; in [2], 5.48%; in [3] it was 0.214%; in assay [4] it was 3.33%; in the assay with Trypanosoma cruzi, 0.979%; in [5], 4.09%. Besides, the Percent Effect in assay [6] was 5.68%; in the assay filed under Homo sapiens it was -18.5%; in assay [7] it was 6.45%; in [8], 12.5%; in assay [9] it was -5.71%.

As to `O=C(Cn1ccc2sccc2c1=O)NCc1ccc2c(c1)OCO2`, the Percent Effect in assay [1] was -3.35%; in [2], 5.2%; in assay [3], 2.53%; in [4] it was 0.145%; with Trypanosoma cruzi it was -5.62%; in assay [5], 4.52%. Also, the Percent Effect was 4.53% in [6]; 1.29% in the assay listed under Homo sapiens; 5.29% in assay [7]; 11.5% in [8]; -2.27% in [9].

In the case of `Cc1nc(C)n(CC2CCCN(CC(=O)Nc3c(C)n[nH]c3C)C2)n1` (stereo not drawn), the Percent Effect is -1.71% in assay [1]; 13.2% in [2]; -0.0642% in [3]; 9.58% in assay [4]; 3.76% in the assay on Trypanosoma cruzi; 0.766% in [5]. Besides, the Percent Effect was 8.69% in [6]; -1.17% in the assay listed under Homo sapiens; 5.39% in assay [7]; 17.1% in assay [8]; -9.15% in [9].

Regarding `CCN(Cc1ccco1)C(=O)Nc1cc(C(F)(F)F)c[nH]c1=O`, the Percent Effect in assay [1] is -7.27%; in [2] it was 10.5%; in [3], 0.625%; in [4] it was -6.37%; in the assay with Trypanosoma cruzi, -2.71%; in [5], 0.719%. Also, the Percent Effect in assay [6] is 2.79%; in the assay listed under Homo sapiens it was -6.49%; in assay [7], 4.43%; in assay [8], 13.6%; in assay [9], -9.51%.

Take `CCc1n[nH]c(C2CN(Cc3nccn3CC)CCO2)n1` (stereo not drawn): the Percent Effect in assay [1] was -0.0966%; in assay [2], 20.8%; in assay [3], -2.5%; in assay [4], -14.5%; in the assay with Trypanosoma cruzi, 2.45%; in assay [5] it was 6.53%. Also, the Percent Effect in [6] is 9.62%; in the assay filed under Homo sapiens, 7.94%; in [7], 12.4%; in assay [8] it was 25.9%; in assay [9] it was -16.2%.
